Test [1] deals with Aldehyde dehydrogenase, mitochondrial (Homo sapiens) (UniProt P05091). Nature of the test: qHTS for Inhibitors of the Aldehyde Dehydrogenase Family (ALDH2) Primary screen (AID 2061308). Further: nearly all actives have a fitted effect of over 55% in size.
Test [2] deals with Retinaldehyde dehydrogenase 3 (Homo sapiens) (UniProt P47895). Put plainly: qHTS for Inhibitors of the Aldehyde Dehydrogenase Family (ALDH1A3) Primary screen (AID 2061315). (In general: qHTS replaces the single test concentration by a dilution series.)

Results filed as inconclusive are left out. Where a call stands in place of a potency, no number is given. Active and inactive are the calls of the source. The call rests on the fitted dose curve; in most records, active means well fitted curve in the direction sought with a large enough effect; inconclusive means small, poorly fitted or top-dose-only effect, or another doubt; inactive means no such curve, though single readings can be large; an effect the other way counts as inactive or inconclusive.

Consider `Cn1cc(P(=O)(c2ccccc2)c2ccccc2)c2ccccc21`, for which the Potency entry in test [1] and in test [2] was “inactive” each time.

As for `Cc1ccccc1N(C)C1=N[S+](=O)([O-])c2ccccc21`, the Potency entry in test [1] and in test [2] was “inactive” throughout.

Take `FC(F)(F)c1ccccc1-c1nc(NCc2ccc(-c3ccncc3)cc2)c2ccccc2n1`: the Potency entry in test [1] and in test [2] was “inactive” throughout.

Regarding `c1ccc(CNCc2nnc(-c3cc4ccccc4[nH]3)s2)cc1`, the Potency result in test [1] and in test [2] was “inactive” each time.

In the case of `COc1cc(F)c(S(=O)(=O)N2CCN(S(=O)(=O)c3ccc(N)cc3)CC2)c(F)c1`, the Potency result in test [1] and in test [2] was “inactive” throughout.

For `Oc1ccc(-c2ccccc2F)c2cccnc12`, the Potency entry in test [1] and in test [2] was “inactive” in each case.

In the case of `COc1ccc(C2=Nn3c(nnc3-c3ccccc3OC)SC2)cc1OCC1CC1`, the Potency result in test [1] and in test [2] was “inactive” in each case.

Regarding `COc1cccc(NS(=O)(=O)c2ccc(NCc3cccc(OC)c3O)cc2)c1`, the Potency entry in test [1] and in test [2] was “inactive” each time.

For the molecule `COc1ccc(C2=Nn3c(nnc3-c3ccccc3C(F)(F)F)SC2)cc1OC1CCOC1` (stereo not given), the Potency entry in test [1] and in test [2] was “inactive” each time.

For `CCn1cnc2c(Nc3ccc(CCC(=O)N=C(N)N)cc3)nc(C#N)nc21`, the Potency entry in test [1] and in test [2] was “inactive” in each case.

For `Cc1ccc(S(=O)(=O)Nc2ccccc2C(=O)Nc2nc(-c3ccccc3)c(Br)s2)cc1`, the Potency entry in test [1] and in test [2] was “inactive” each time.

`O=C(NCCc1nc2ccccc2n1CCOc1cccc([N+](=O)[O-])c1)C1CCCCC1`: the Potency result in test [1] and in test [2] was “inactive” in each case.

As for `Cn1nnnc1Sc1ncnc2scc(-c3ccc(F)cc3)c12`, the Potency entry in test [1] and in test [2] was “inactive” in each case.

Consider `c1nc(N2CCCCC2)c2cc(-c3ccc4c(c3)OCO4)ccc2n1`, for which the Potency entry in test [1] and in test [2] was “inactive” in each case.

In the case of `N#Cc1ccc(NS(=O)(=O)c2ccc(NC(=O)Cc3ccc(F)c(Cl)c3)cc2)cc1`, the Potency entry in test [1] and in test [2] was “inactive” each time.
